The full data set covers some 8,800 targets. This sample favours those with a hit. About 0.5% of all pairs of compound and target were hits. Values without a mark were called inactive.

What all share (assay): log2 fold change, soluble protein after heating vs DMSO (PISA); higher = thermal stabilisation; K562 lysate, 10 uM; active = over 0.2 and 3.5 SD of the protein, either way, in both replicates (recomputed)
Compound in assay [1]: CS(=O)(=O)CCNCc1ccc(-c2ccc3ncnc(Nc4ccc(OCc5cccc(F)c5)c(Cl)c4)c3c2)o1 [lapatinib]
The method in brief: (§1)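 K562 pellets were dounce-homogenised in PBS pH 7.4 containing 1 mM MgCl2, and the crude extract, at 1 mg/mL protein, was exposed to 10 μM compound for 30 min. Aliquots were heated for 3 min across 48°C-58°C, pooled, brought to 0.5% NP-40 at 4°C and spun at 21,000xg for 90 min, with the supernatant taken as soluble protein. TMTpro 16plex LC-MS/MS with equalised channel sums quantified that protein. Values are log-two fold changes in thermal stability relative to solvent controls, taken from duplicates.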

Compound in assay [2]: C[C@@H](Oc1cc(-c2cnn(C3CCNCC3)c2)cnc1N)c1c(Cl)ccc(F)c1Cl [crizotinib]
In outline:
as §1

Compound in assay [3]: C[C@H](C1=CC=C(C=C1)C(=O)NC2=C3C=CNC3=NC=C2)N
The method in brief:
as §1

Compound in assay [4]: C[C@H](Nc1ncnc2nc[nH]c12)c1cc2cccc(Cl)c2c(=O)n1-c1ccccc1 [duvelisib]
In outline: as §1

Compound in assay [5]: Cc1cc(Nc2cc(CN3CCOCC3)c3nc(C)c(Cc4ccc(Cl)cc4F)n3n2)n[nH]1 [gandotinib]
The method in brief: as §1

Compound in assay [6]: Cc1cc(Nc2cc(N3CCN(C)CC3)nc(Sc3ccc(NC(=O)C4CC4)cc3)n2)n[nH]1 [tozasertib]
In outline: as §1

Compound in assay [7]: Cc1ccc(-n2nc(C(C)(C)C)cc2NC(=O)Nc2ccc(OCCN3CCOCC3)c3ccccc23)cc1 [doramapimod]
The method in brief:
as §1

Compound in assay [8]: Cc1ccc(NC(=O)c2ccc(CN3CC[C@H](N(C)C)C3)c(C(F)(F)F)c2)cc1Nc1nccc(-c2cncnc2)n1 [bafetinib]
The method in brief:
as §1

Compound in assay [9]: Cc1cccc(CC(=O)N2CCc3c2ccc(-c2cn(C)c4ncnc(N)c24)c3F)n1
In outline: as §1

Compound in assay [10]: Cc1cn(-c2cc(NC(=O)c3ccc(C)c(Nc4nccc(-c5cccnc5)n4)c3)cc(C(F)(F)F)c2)cn1 [nilotinib]
The method in brief: as §1

Compound in assay [11]: Cc1nc(Nc2n[nH]c3c2CN(C(=O)N[C@H](CN(C)C)c2ccccc2)C3(C)C)c2sccc2n1
In outline:
as §1

Compound in assay [12]: Cc1nc(Nc2ncc(C(=O)Nc3c(C)cccc3Cl)s2)cc(N2CCN(CCO)CC2)n1 [dasatinib]
The method in brief:
as §1

Compound in assay [13]: Cc1ncc(-c2ccnc(Nc3ccc(S(C)(=O)=O)cc3)n2)n1C(C)C
The method in brief:
as §1

Compound in assay [14]: Cn1cc(-c2ccc3c(c2)CCN3C(=O)Cc2cccc(C(F)(F)F)c2)c2c(N)ncnc21
The method in brief: as §1

Compound in assay [15]: Cn1cc(CNCC2CCN(c3ncc(C(=O)NO)cn3)CC2)c2ccccc21 [quisinostat]
In outline:
as §1

Compound in assay [16]: Cn1cncc1[C@@](N)(c1ccc(Cl)cc1)c1ccc2c(c1)c(-c1cccc(Cl)c1)cc(=O)n2C [tipifarnib]
In outline: as §1

Compound in assay [17]: NC(=O)Nc1cc(-c2cccc(F)c2)sc1C(=O)N[C@H]1CCCNC1
In outline: as §1

Compound in assay [18]: NC(=O)c1cnc(N[C@@H]2CCCC[C@@H]2N)nc1Nc1cccc(-n2nccn2)c1
In outline: as §1

Compound in assay [19]: NC1(c2ccc(-c3nc4ccn5c(=O)[nH]nc5c4cc3-c3ccccc3)cc2)CCC1
In outline:
as §1

Compound in assay [20]: CS(=O)(=O)N1CCN(Cc2cc3nc(-c4cccc5[nH]ncc45)nc(N4CCOCC4)c3s2)CC1 [pictilisib]
The method in brief:
as §1

UniProt Q9UBU7, sequence (Q9UBU7 whole entry, looked up): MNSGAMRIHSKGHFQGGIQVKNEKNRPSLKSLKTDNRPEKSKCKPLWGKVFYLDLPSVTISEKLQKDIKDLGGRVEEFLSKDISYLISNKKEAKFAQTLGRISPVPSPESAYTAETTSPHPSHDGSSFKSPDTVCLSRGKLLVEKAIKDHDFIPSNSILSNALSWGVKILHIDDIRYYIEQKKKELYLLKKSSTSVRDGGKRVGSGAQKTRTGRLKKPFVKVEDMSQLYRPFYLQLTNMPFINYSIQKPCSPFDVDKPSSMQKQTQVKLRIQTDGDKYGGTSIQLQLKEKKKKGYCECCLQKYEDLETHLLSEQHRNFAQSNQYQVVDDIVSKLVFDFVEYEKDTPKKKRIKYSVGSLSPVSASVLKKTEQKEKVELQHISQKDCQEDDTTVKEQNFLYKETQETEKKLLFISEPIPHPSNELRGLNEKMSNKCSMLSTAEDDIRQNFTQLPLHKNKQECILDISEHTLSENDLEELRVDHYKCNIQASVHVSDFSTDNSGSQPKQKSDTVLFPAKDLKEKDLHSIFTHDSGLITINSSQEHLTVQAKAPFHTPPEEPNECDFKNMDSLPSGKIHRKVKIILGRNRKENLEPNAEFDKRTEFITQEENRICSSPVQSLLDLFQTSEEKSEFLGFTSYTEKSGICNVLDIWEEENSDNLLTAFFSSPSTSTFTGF
UniProt Q6P3W2, sequence (Q6P3W2 whole entry, looked up): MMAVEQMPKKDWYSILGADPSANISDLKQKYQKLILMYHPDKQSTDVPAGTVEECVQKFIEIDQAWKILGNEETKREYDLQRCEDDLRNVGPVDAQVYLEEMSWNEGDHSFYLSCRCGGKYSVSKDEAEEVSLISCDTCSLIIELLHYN
UniProt P12111, sequence (P12111 whole entry, looked up): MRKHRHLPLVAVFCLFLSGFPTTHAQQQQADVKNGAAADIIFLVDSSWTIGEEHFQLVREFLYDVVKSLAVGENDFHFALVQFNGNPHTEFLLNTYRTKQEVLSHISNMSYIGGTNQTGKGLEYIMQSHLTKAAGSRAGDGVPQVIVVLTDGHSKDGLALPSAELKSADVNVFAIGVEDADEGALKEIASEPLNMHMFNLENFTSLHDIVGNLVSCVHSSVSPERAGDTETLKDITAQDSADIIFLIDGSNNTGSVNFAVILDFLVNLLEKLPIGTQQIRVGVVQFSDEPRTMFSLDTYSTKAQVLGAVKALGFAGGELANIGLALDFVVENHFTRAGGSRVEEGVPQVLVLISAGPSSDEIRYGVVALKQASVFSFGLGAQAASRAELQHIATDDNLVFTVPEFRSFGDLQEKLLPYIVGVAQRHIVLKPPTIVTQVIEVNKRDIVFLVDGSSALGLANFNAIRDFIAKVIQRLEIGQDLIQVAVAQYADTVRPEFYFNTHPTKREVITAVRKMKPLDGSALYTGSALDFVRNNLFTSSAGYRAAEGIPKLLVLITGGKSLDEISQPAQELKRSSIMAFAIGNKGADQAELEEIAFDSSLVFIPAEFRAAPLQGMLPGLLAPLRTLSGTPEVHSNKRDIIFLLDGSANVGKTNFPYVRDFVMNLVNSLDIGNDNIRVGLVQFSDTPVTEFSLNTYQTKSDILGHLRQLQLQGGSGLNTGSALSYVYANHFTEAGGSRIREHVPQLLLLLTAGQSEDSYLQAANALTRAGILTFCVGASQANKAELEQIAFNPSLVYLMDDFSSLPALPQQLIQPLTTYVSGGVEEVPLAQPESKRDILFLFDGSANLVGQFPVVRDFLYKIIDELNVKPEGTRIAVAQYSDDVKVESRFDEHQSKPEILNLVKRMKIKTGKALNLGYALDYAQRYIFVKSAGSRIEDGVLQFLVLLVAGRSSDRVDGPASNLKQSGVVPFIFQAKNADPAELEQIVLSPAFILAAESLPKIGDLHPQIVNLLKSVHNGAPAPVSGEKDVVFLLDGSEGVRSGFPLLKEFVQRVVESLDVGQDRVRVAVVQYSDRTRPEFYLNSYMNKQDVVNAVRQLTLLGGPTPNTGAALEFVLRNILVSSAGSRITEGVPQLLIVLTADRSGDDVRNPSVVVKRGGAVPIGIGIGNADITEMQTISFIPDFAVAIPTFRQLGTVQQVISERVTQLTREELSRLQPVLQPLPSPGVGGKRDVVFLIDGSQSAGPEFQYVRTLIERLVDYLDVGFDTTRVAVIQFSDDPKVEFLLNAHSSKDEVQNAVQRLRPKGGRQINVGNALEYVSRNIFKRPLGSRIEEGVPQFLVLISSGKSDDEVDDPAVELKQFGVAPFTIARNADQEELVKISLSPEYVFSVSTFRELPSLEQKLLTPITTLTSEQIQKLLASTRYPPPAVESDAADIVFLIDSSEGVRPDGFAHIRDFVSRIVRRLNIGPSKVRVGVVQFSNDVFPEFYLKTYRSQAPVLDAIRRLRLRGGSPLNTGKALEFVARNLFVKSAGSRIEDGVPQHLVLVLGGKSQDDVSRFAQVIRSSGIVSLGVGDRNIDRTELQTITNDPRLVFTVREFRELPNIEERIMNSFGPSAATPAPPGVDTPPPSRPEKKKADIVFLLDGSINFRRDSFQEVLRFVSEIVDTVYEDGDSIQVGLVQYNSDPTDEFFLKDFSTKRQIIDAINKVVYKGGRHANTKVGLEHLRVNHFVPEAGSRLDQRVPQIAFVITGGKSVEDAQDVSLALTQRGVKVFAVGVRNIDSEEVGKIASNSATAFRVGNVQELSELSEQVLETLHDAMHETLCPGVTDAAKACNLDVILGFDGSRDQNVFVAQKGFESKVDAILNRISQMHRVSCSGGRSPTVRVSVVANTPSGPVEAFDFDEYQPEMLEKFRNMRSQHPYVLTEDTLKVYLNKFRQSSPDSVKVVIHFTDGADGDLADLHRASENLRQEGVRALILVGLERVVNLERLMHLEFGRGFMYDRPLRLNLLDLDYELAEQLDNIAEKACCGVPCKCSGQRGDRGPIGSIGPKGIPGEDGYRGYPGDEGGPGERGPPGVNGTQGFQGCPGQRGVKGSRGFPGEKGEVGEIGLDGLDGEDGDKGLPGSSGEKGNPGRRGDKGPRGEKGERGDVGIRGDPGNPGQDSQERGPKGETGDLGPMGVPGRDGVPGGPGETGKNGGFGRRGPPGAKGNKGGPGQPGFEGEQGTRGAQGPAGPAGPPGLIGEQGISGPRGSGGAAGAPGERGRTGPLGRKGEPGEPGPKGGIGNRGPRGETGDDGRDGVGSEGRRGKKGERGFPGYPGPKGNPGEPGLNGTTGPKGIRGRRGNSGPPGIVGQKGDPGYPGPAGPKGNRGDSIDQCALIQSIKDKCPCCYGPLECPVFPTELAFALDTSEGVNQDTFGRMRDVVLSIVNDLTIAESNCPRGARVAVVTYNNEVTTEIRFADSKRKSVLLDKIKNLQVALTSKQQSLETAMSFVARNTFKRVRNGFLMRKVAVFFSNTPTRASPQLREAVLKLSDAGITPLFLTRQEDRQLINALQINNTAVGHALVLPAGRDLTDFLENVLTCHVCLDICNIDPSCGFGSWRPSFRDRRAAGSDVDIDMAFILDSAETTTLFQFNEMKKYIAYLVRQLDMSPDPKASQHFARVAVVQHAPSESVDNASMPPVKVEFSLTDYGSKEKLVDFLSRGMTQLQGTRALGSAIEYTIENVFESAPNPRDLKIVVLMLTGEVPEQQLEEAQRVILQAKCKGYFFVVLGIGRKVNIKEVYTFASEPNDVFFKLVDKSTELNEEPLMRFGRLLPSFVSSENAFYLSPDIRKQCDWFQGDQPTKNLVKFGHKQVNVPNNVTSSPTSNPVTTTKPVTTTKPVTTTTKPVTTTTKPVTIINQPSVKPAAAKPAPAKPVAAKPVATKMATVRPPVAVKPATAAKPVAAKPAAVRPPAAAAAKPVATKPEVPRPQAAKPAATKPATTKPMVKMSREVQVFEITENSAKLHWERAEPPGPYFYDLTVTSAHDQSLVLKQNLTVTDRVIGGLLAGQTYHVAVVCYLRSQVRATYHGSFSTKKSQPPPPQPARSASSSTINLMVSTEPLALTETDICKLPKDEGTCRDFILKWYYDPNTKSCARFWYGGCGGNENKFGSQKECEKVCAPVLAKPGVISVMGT
UniProt Q7L7V1, sequence (Q7L7V1 whole entry, looked up): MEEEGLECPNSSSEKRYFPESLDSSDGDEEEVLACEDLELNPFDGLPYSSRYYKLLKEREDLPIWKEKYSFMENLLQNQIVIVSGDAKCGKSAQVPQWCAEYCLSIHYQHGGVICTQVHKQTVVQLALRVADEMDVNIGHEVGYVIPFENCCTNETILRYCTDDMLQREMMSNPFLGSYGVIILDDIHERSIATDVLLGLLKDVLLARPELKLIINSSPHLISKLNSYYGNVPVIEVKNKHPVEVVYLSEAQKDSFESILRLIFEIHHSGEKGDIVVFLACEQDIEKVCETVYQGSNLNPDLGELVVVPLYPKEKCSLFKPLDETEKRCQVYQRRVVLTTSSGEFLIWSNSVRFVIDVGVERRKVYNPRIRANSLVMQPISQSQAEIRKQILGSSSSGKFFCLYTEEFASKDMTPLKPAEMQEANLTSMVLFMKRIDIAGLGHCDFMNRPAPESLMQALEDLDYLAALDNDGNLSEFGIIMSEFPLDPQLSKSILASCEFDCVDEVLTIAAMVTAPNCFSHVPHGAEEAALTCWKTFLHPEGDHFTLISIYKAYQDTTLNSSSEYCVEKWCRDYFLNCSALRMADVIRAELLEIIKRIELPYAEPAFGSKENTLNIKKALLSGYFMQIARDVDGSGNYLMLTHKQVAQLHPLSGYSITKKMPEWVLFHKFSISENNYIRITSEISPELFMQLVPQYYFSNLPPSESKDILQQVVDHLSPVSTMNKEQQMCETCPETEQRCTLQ
UniProt Q16527, sequence (Q16527 whole entry, looked up): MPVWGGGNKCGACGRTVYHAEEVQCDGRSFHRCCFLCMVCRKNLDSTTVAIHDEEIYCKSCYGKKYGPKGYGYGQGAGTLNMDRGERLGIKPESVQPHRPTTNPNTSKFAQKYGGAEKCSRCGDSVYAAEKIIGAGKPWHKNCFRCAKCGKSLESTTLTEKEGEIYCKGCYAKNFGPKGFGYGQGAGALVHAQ

Take CLPTM1L (UniProt Q96KA5): the log2 fold change in [1] is -0.095; in assay [2] it was -0.021; in assay [3] it was -0.092; in [4], -0.049; in assay [5], -0.233 (active); in [6], 0.004. Besides, the log2 fold change in assay [7] was -0.098; in [8] it was -0.064; in assay [9], 0.137; in assay [10], 0.037; in assay [11] it was -0.005; in assay [12], 0.006. The log2 fold change in assay [13] is 0; in assay [14] it was -0.016; in [15], 0.011; in assay [16] it was -0.026; in [17], 0.046; in assay [18], 0.016. Moreover, the log2 fold change in [19] is -0.069.

Regarding DBF4 (UniProt Q9UBU7), the log2 fold change was 0 in assay [20]; -0.031 in assay [2]; -0.409 (active) in [3]; 0.004 in [4]; 0.059 in [5]; -0.009 in [6]. The log2 fold change in assay [7] was -0.018; in assay [8] it was -0.028; in [9], 0.035; in [10], 0.05; in assay [11], 0; in [12], 0.091. Besides, the log2 fold change in assay [13] was 0.17; in assay [14] it was -0.021; in [15], 0.038; in assay [16], -0.146; in assay [17], 0.043; in assay [19], 0.07.

With CSRP2 (UniProt Q16527), the log2 fold change in [20] is -0.063; in assay [2], -0.157; in [3], -0.018; in assay [5] it was -0.068; in [6] it was 0.118; in [7], 0.051. Besides, the log2 fold change in assay [8] was 0.072; in [9], 0.052; in assay [15], -0.012; in assay [17], 0.068.

For CSNK2A1, A0A2R8Y4D6, the log2 fold change was -0.132 in assay [1] and 0.085 in assay [18].

In the case of DAZAP1 (UniProt K7EQ02), the log2 fold change was -0.221 in assay [10], 0.096 in assay [11], 0.119 in assay [13] and -0.039 in assay [16].

Turning to DCTN1 isoform 4 (UniProt Q14203), the log2 fold change in assay [1] was -0.039; in assay [2], -0.031; in assay [3], 0.054; in assay [4], -0.032; in assay [5] it was 0.121; in assay [6], 0.173. The log2 fold change in assay [7] was -0.103; in assay [9], -0.239; in assay [10], 0.304; in [11], -0.331; in assay [12] it was -0.163; in assay [13], -0.288. Also, the log2 fold change in assay [14] was -0.051; in assay [15], -0.064; in [16], -0.064; in [17], 0.074; in assay [18], 0.139; in assay [19], 0.169.

As for DNM2 isoform 4 (UniProt P50570), the log2 fold change in assay [1] was 0.031; in [2], 0.014; in assay [3], -0.16; in assay [4], 0.015; in [5] it was -0.134; in [6] it was -0.084. Further, the log2 fold change in assay [7] was 0.066; in [9], 0.16; in assay [10], 0.078; in assay [11], -0.018; in assay [12], -0.095; in [13], -0.03. Further, the log2 fold change is 0.162 in assay [14]; 0.025 in assay [15]; -0.12 in assay [16]; 0.088 in [17]; 0.044 in [18]; -0.181 in assay [19].

As to DHX32 (UniProt Q7L7V1), the log2 fold change in assay [2] was -0.03; in assay [3] it was -0.013; in assay [5] it was -0.01; in [6], 0.108; in assay [7] it was 0.012; in assay [9], -0.077. The log2 fold change is -0.025 in assay [10]; -0.027 in assay [11]; -0.044 in assay [13]; -0.015 in [15]; -0.061 in [16]; 0.142 in [17]. Also, in [19], the log2 fold change is 0.108.

On to COL6A3 (UniProt P12111), for which the log2 fold change in [20] was -0.019; in [2] it was -0.023; in assay [3], -0.04; in assay [4] it was 0.013; in assay [5] it was -0.036; in [7], 0.032. Further, the log2 fold change in [8] was 0.036; in assay [9], 0.048; in assay [10] it was 0.05; in assay [11], 0.151; in assay [12], 0.032; in assay [13], 0.02. Also, the log2 fold change in assay [14] was -0.055; in assay [15], 0.123; in assay [16], -0.009; in assay [17], 0; in [19], -0.155.

With CYP2S1 isoform 2 (UniProt Q96SQ9), the log2 fold change in [1] is 0.316; in assay [2], 0.023; in assay [4], -0.075; in assay [6] it was -0.023; in assay [7], -0.057; in [12], 0.116. Besides, the log2 fold change was 0.093 in [14]; 0.014 in assay [15]; -0.135 in assay [17]; 0.054 in assay [18]; -0.056 in assay [19].

Consider DNAJC24 (UniProt Q6P3W2), for which the log2 fold change in assay [1] was 0.006; in assay [2], 0.074; in assay [3] it was 0.152; in assay [4], -0.025; in assay [5], -0.162; in assay [6] it was 0.073. In addition, the log2 fold change in [7] was 0.042; in [9], -0.134; in assay [10], 0; in assay [11], -0.093; in assay [12], 0.062; in assay [13], 0.02. In addition, the log2 fold change in assay [14] is -0.039; in assay [15], -0.042; in [16], 0.063; in [17], 0.054; in [18], -0.041; in assay [19] it was -0.015.

Values taken from the supplement of paper PMC10849652.
